IP6K1 inhibitor: Primary qHTS assay for small molecule inhibitors of Inositol hexaphosphate kinase 1 (IP6K1); Inositol hexakisphosphate kinase 1 (Homo sapiens), Q92551; 140,000 tested, 0.81% active; IP6K1 kinase, ADP-Glo luminescence, 2 h; active compounds read low; AID 1645851, 2021; activity change, % (series mostly up to about 58 µM); in the data active = activity change below about -25%; also: % is scaled to controls: 0 for no effect and ±100 for the full control effect
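ADP-Glo luminescence measures ADP made by human IP6K1 during a 2 h RT reaction with ATP/IP6 (mix at 1.3 mM/130 uM); top library doses 57.5 and 19.1 uM final.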
SNCA expr inhib: Primary qHTS assay for inhibitors of alpha-synuclein gene (SNCA) expression; 140,000 tested, 0.17% active; HEK-293 SNCA-luciferase knock-in, luminescence, 24 h; Potency, µM (series often up to 57.2 µM), without a hit: top-dose activity change, negative = inhibition, actives largely listed as inhibitors;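 also: potency is read from the fitted curve at half-maximal effect; plate controls were DMSO cells for no effect and cell-free wells for full effect; nearly all actives have a fitted effect of over 45% in size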
HEK293 viab: GF-AFC viability counterscreen for inhibitors of alpha-synuclein gene (SNCA) expression | HEK-293-SNCA-luc viability, GF-AFC fluorescence, 24 h | Potency, µM (series often up to 57.1 µM), without a hit: at the highest dose activity change, negative = cytotoxicity, actives largely listed as cytotoxic | 150,000 tested, 0.12% active;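 also: potency is read from the fitted curve at half-maximal effect; 0% = DMSO-treated cells and -100% = medium-only wells without cells; nearly all actives have a fitted effect of over 30% in size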
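Cytotoxicity counterscreen: after 24 h compound treatment of genome-edited SNCA-luciferase HEK-293 cells, live-cell protease substrate GF-AFC read by fluorescence after 30 min; activity scaled between DMSO (0%) and medium-only (-100%), curves Hill-fitted.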
KDM5B inhibitor: Primary screen for KDM5B Histone Demethylases FDH-coupled qHTS | KDM5B demethylase, FDH-coupled NADH fluorescence (FDH is formaldehyde dehydrogenase) | 220,000 tested, 2.6% active | AID 1347165, 2019 | Potency, µM (titrated, usually from 57.7 µM), actives largely listed as inhibitors; also: potency is read from the fitted curve at half-maximal effect; 0% is about no effect; nearly all actives have a fitted effect of over 70% in size
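Inhibition is measured as reduced NADH fluorescence generation from FDH coupling to formaldehyde release. Truncated KDM5BΔAP at 200 nM final acts on H3K4me3 peptide (12.5 µM in substrate mix) in pH 7.5 HEPES buffer with Tween-20, 30 min, room temperature.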
Starred values were filed as active, the others as inactive; i = inactive; ? = inconclusive; . = no result shown; ! = not active in a repeat; [ ] = remark or other dose. A selection: hits, their analogues and other compounds. The true share with any hit is near 2.9%. Unless noted, calls follow the shape of the dose curve; as a rule, active = well fitted curve in the direction sought with a large enough effect; inconclusive = small, poorly fitted or top-dose-only effect, or another doubt; inactive = no such curve, though single readings can be large; an effect the other way counts as inactive or inconclusive.

SMILES	IP6K1 inhibitor	SNCA expr inhib	HEK293 viab	KDM5B inhibitor
Cc1ccc(OCCSc2nc3ccccc3n2CC(=O)N2CCCCC2)c(C)c1	19	-8%	14µM*	?
COc1ccc(-c2ccc3nc(-c4cccc(Cl)c4)oc3c2)c(OC)c1OC	-4	-7%	10%	7.9µM*
CN(C)c1ncc2c(n1)C(C)(C(=O)Nc1ccncc1)CCC2 (centres undefined)	8	-12%[87.6 µM]	5%[87.6 µM]	32µM*
COc1cc2c(c(OC)c1)C(c1ccccc1OCC(C)C)CC(=O)N2 (centres undefined)	.	.	.	i
CCn1nc(C(=O)OC(C)C(=O)Nc2cccc(S(=O)(=O)N(C)C)c2)c2ccccc2c1=O (centres undefined)	.	.	.	i
NC(=O)c1ccc(NC(=O)C[C@H]2NC(=O)c3ccccc3NC2=O)cc1	14	8%	6%	i
COc1ccccc1-c1cc(C(=O)Nc2ccccc2F)c2cnn(C)c2n1	-1	.	.	.
CCc1nc2ccc(C(=O)NCC(F)(F)F)cc2nc1CC	.	.	.	i
CCCn1c(C2NC(=O)NC(C)=C2C(=O)OCc2ccccc2)nc2ccccc21 (centres undefined)	.	.	.	i
Cc1cccc(CN2CCCC(O)(CNCc3ncccc3C)C2=O)c1 (centres undefined)	0	-18%	-18%	28µM*
CC1(O)CCCN(c2ccc(-c3nc(CCCc4ccccc4)no3)cn2)C1 (centres undefined)	23	72%	-3%	22µM*
CC1(CCCCN2CCOCC2)COc2ccc(C(=O)Nc3ccc(Cl)cc3)cc2N1 (centres undefined)	3	-5%	4%	25µM*
CC1(C)C(=O)N(Cc2ccccc2)[C@H]2CN(c3ccnc(N4CCOCC4)c3)C[C@@H]2[S+]1(=O)[O-]	8	-14%	-23%	i
OCC1(Cc2ccccc2F)CCCN(c2nccc(C(F)(F)F)n2)C1 (centres undefined)	-5	7%	-6%	25µM*
O=Cc1cccc(-c2ccc(C(=O)O)o2)c1	-20	27%[87.6 µM]	4%[87.6 µM]	126µM*
CCCc1noc(-c2cn(C3CCN(C(=O)c4ccc(C)c(F)c4)CC3)nn2)n1	3	16%	-7%	i
N#Cc1ccc(CN2CCn3c(nnc3C3CCCNC3)C2)cc1 (centres undefined)	3	?	-24%	20µM*
CCC(=O)c1ccc(NC(C)=O)cc1O	.	.	.	i
CCCC(=O)N1Cc2ccccc2CC2(CCCN(Cc3cccnc3)C2)C1 (centres undefined)	-8	3%	7%	i
COc1ccc(-c2ccccc2)cc1N1C(=O)[C@@H]2C[C@H]1CN2C(=O)[C@H](N)C(C)C	2	14%	-1%	i
Cc1ccccc1-c1cnc2[nH]cc(CC(=O)Nc3ccn(C)n3)c2c1	-21	-16%[87.6 µM]	-10%[87.6 µM]	32µM*
CN1CC2(CCN(Cc3cccn3C)CC2)CC1C(=O)N1CCOCC1 (centres undefined)	-8	14%	0%	16µM*
CC[C@@]1(O)C[C@H](O[C@H]2C[C@H](N(C)C)[C@H](O[C@H]3C[C@H](O)[C@H](O[C@H]4CCC(=O)[C@H](C)O4)[C@H](C)O3)[C@H](C)O2)c2c(cc3c(c2O)C(=O)c2c(O)cccc2C3=O)[C@@H]1C(=O)OC	.	7%	-11%	.
Cc1cc(C)c(CNC(=O)c2cc(-c3ccccc3O)cc3c2OCCN3C)c(=O)[nH]1	-17	-30%[87.6 µM]	-17%[87.6 µM]	35µM*
CN(C)CCOc1ccccc1-c1ccc(C#N)cc1	8	1%	9%	32µM*
SMILES	IP6K1 inhibitor	SNCA expr inhib	HEK293 viab	KDM5B inhibitor
COc1ccc(NS(=O)(=O)c2cc(-c3onc(C)c3C)ccc2C)c(OC)c1	0	0%	4%	?
CC(=O)N[C@@H]1[C@H](O[C@@H]2c3ccc(c(Cl)c3)Oc3cc4cc(c3O[C@H]3O[C@H](CO)[C@@H](O)[C@H](O)[C@H]3NC(=O)CCCCCCCC(C)C)Oc3ccc(cc3Cl)C[C@H]3NC(=O)[C@H](N)c5ccc(O)c(c5)Oc5cc(O)cc(c5)[C@H](NC3=O)C(=O)N[C@H]4C(=O)N[C@H]3C(=O)N[C@@H]2C(=O)N[C@@H](C(=O)O)c2cc(O)cc(O[C@H]4O[C@H](CO)[C@@H](O)[C@H](O)[C@H]4O)c2-c2cc3ccc2O)O[C@H](CO)[C@@H](O)[C@@H]1O	.	16%	1%	.
CCc1ccc(CNC(=O)C2CCN(c3cc(C(F)(F)F)ncn3)CC2)cc1	9	-8%	6%	28µM*
C1CCC(CN2CCn3c(nnc3C3CCCNC3)C2)CC1 (centres undefined)	5	-28%	-30%	25µM*
COc1ccccc1N1CCCc2ncc(C(=O)N3CCCC[C@@H]3Cc3ccccc3)cc21	3	7%	-13%	25µM*
CNC(=O)CCc1ccc2c(c1)CN(C(C)=O)CCO2	11	29%	-2%[12.5 µM]	i
CCCc1cc(=O)oc2cc(C)cc(OCC(=O)NC3CC(C)(C)NC(C)(C)C3)c12	.	.	.	i
CCOc1ccc(-n2nc3ccc(NC(=O)Cc4ccccc4)cc3n2)cc1	-6	28µM*	28µM*	?
CCCCCCn1nc(C(=O)OCC(=O)Nc2ccccc2F)c2ccccc2c1=O	.	.	.	i
COc1ccc(Cl)cc1-c1ccc2c(c1)C(=O)N1CCN(C(=O)CN)C[C@H]1C(=O)N2	26	-8%[87.6 µM]	-4%[87.6 µM]	35µM*
COCc1nncn1C1CCN(S(=O)(=O)c2cccc(OC)c2)CC1	-6	-6%	11%	i
COCCN1Cc2ccc(NCc3ccccc3)nc2C(C)(C(=O)Nc2cccnc2)C1 (centres undefined)	3	1%[87.6 µM]	4%[87.6 µM]	32µM*
O=C(Nc1ccc2oc(-c3ccccc3)nc2c1)C1CCN(c2cnn(Cc3ccccc3)c(=O)c2)C1 (centres undefined)	13	83%	-3%	18µM*
CCN(CC)c1cc(CCC(=O)NCc2ccccc2OC)ccn1	-1	-28%	-3%	25µM*
CCN(CC)Cc1cc(-c2nc(C3CCOC3)no2)c(-c2ccccc2)o1 (centres undefined)	1	-18%	-9%	25µM*
COc1ccc(-c2ccnc3nc(CCc4ccccc4)nn23)c(F)c1	-1	-18%	9%	28µM*
Cc1ccc(C(=O)Nc2ccc(CN3CCN(C)CC3)c(C(F)(F)F)c2)cc1C#Cc1cnc2cccnn12	22	?	30µM*!	.
COCC(=O)N1CCCn2cc(-c3cccc(C#N)c3)nc21	2	15%	-7%	25µM*
O=C(Nc1ccc(Cl)cc1)c1nc2c(o1)CCN(Cc1cc(F)ccc1F)CC2	-2	1%[87.6 µM]	-12%[87.6 µM]	32µM*
CN1Cc2cccn2CC1CNC(=O)Nc1cccc(F)c1 (centres undefined)	13	-25%	-11%	?
COC(=O)c1ccc([C@H]2Nc3ccc(S(=O)(=O)Nc4cccc(C)c4)cc3[C@H]3C=CC[C@H]32)cc1	6	10%	-1%	?
